Screening results as filed in PubChem BioAssay.
The list is not random: actives were taken first. Their share in the collection is about 7.3%.
FLuc counter = counter-screen for miR-21 project: firefly luciferase inhibitors or activators. P08659. purified FLuc, Km substrates, luminescence inhibition. Potency, µM (series often up to 57.5 µM), without a hit: at the top dose activity change, negative = inhibition, usual class: inhibitors. 360,000 compounds, 6.9% hits. AID 588342;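 note: plate controls were vehicle for no effect and reference inhibitor for full effect; nearly all actives have a fitted effect of over 55% in size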
Target sequence (P08659 whole entry, looked up): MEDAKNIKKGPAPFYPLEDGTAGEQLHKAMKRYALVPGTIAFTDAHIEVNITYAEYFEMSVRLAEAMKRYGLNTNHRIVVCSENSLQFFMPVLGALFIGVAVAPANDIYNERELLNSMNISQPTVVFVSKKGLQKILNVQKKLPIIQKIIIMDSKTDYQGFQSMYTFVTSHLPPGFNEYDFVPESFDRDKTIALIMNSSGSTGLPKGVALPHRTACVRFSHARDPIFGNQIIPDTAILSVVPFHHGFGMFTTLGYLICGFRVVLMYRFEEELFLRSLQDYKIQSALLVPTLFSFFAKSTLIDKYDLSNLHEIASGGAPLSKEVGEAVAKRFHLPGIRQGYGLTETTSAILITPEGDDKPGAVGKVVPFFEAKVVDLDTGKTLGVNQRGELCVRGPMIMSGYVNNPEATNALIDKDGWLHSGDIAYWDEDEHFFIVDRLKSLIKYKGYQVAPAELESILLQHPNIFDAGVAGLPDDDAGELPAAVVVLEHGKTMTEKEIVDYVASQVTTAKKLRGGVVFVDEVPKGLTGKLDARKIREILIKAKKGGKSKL
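Purified P. pyralis luciferase, 10 nM final, with Km-level 10 uM D-luciferin and 10 uM ATP in 50 mM Tris acetate pH 7.5, 10 mM Mg acetate, 0.01% Tween-20, 0.05% BSA; 6-point qHTS titration about 60 µM downward; luminescence read.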
KinaseGlo FLuc = counter-screen: inhibitors of Kinase-Glo firefly luciferase. Q27757. Kinase-Glo luciferase, ATP luminescence, 8 min. Potency, µM (titrated, usually from 38.3 µM), inactives show at the top dose activity change, negative = inhibition, usual class: inhibitors. 200,000 compounds, 0.28% hits; note: % is set by controls: 0 for no effect and ±100 for the full control effect; nearly all actives have a fitted effect of over 60% in size
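Inhibition of Kinase-Glo luciferase light generation was assessed at 10 uM ATP in pH 7.2 imidazole buffer, with luminescence measured after eight minutes at ambient temperature.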
NPC1 promoter act = activators of NPC1 promoter; Huh7 NPC1 promoter luciferase reporter, 24 h; Potency, µM (titrated, usually from 9.22 µM), for inactives: at the highest dose activation, actives largely listed as activators; 320,000 compounds, 2.4% hits; AID 485313; note: % of control where 0% means no effect; nearly all actives have a fitted effect of over 60% in size
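Huh7 cells stably carrying NPC1 promoter–luciferase, plated in Opti-MEM with 10% FBS for 2 h, were exposed to compound in DMSO for 24 h at 37 °C; luciferase reagent was added for 10 min and luminescence read.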
ELG1 genotoxic = inducers of genotoxicity in HEK293T ELG1-luciferase cells. Potency, µM (highest dose often 46 µM), inactives show at the top dose activity change, positive = activation, hits mostly activators. AID 504466. HEK293T ELG1-luciferase reporter, luminescence, 16 h. 330,000 compounds, 1.3% hits; note: % of control where 0% means no effect; nearly all actives have a fitted effect of over 60% in size
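DMSO vehicle served as control against compound-treated ELG1-luciferase HEK293T cells; exposure lasted 16 hr at 37 °C and 5% CO2, followed by ONE-Glo luminescence detection after 30 min.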
Rab9 promoter act = activates the Rab9 promoter; Huh7 Rab9 promoter-luciferase reporter, luminescence, 24 h; 320,000 compounds, 2.8% hits; Potency, µM (doses to about 9.22 µM), for inactives: at the top dose activation, negative = inhibition, most hits filed as activators; note: % of control where 0% means no effect; nearly all actives have a fitted effect of over 60% in size
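Cells were plated at 1500 per well in reduced-serum medium with 10% FBS and left 2 h. Compound in DMSO was then added for 24 h at 37 °C. Reporter signal was read by luminescence after 10 min with luciferase detection reagent.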
SMN2 splice up = enhancers of SMN2 splice variant expression | 210,000 compounds, 2.8% hits | Potency, µM (series often up to 46.1 µM), inactives show at the highest dose activity change, positive = activation, most hits filed as activators | HEK293 SMN2-luciferase splicing reporter, luminescence, 30-36 h; note: % of control where 0% means no effect; nearly all actives have a fitted effect of over 55% in size
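HEK293 cells carry an SMN2 minigene-luciferase reporter in which exon 7 inclusion puts luciferase in frame. Cells were seeded at 2000 cells/well, attached for 10-12 hours, then exposed to compounds for 30-36 hours at 37C before ONE-Glo luminescence.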
Active calls of the source: *; ? = inconclusive; / = no result given; [ ] = remark or other dose. Calls come from the whole dose curve; as a rule, active = well fitted curve in the direction sought with a large enough effect; inconclusive = small, poorly fitted or top-dose-only effect, or another doubt; inactive = no such curve, though single readings can be large; an effect the other way counts as inactive or inconclusive. Potency is the fitted concentration of half-maximal effect.

SMILES	FLuc counter	KinaseGlo FLuc	NPC1 promoter act	ELG1 genotoxic	Rab9 promoter act	SMN2 splice up
CC(C)Cc1nn2c(=O)cc(COC(=O)c3ccc(NC(=O)CCc4ccccc4)cc3)nc2s1	2%	/	/	/	/	/
S=C(NCCc1ccccc1)NCc1cccc(Cl)c1	-14%	/	17%	3%	6%	/
O=C(NC(=S)Nc1ccccc1O)c1ccccc1Cl	24µM*	2%	?	?	3.2µM*	13µM*
COc1ccccc1-c1cc(C(=O)N2CCOCC2)no1	13µM*	/	?	2.9µM*	2.2µM*	/
C=CCSc1n[nH]c(-c2ccc(OC)cc2)n1	15µM*	-8%	2.8µM*	3.3µM*	2µM*	14µM*
O=C(O)CCSc1ccc2ccccc2n1	24µM*	-9%	0%	9%	3%	-9%
CN(C)C(=O)C1CCN(Cc2c[nH]c3ccccc23)CC1	/	-3%[7.66 µM]	/	/	/	-1%[9.22 µM]
Clc1ccc(Cl)c(Cl)c1Cl	/	/	/	/	/	-3%
CCN(CC)c1ccc(NC(=O)/C=C\c2ccccc2Cl)cc1	2.7µM*	6%	26%	7.3µM*	27%	?
CCC1Oc2ccc(C)cc2N(CC(=O)NCc2ccc(OC)cc2)C1=O (centres undefined)	-14%	/	/	/	/	-2%
CC/C=C\C/C=C\C/C=C\C/C=C\C/C=C\C/C=C\CCC(N)=O	/	-1%	/	/	/	2%
O=C(Nc1ccc(N2CCN(C(=O)c3ccco3)CC2)c(Cl)c1)c1cccnc1	-2%	1%	-7%	-12%	-6%	-9%
COn1c(-c2ccc(Cl)cc2)nc2ncccc21	21µM*	/	?	?	?	/
CN(C(=O)Nc1ccc(Cl)cc1Cl)C1CCCC1	19µM*	/	?	?	4µM*	/
COc1ccc2oc(=O)cc(CN(C)Cc3ccccc3)c2c1	4%	/	-3%	-11%	-4%	/
O=C(CN1C(=O)S/C(=C\c2ccc(Cl)cc2)C1=O)NC1C=CS(=O)(=O)C1 (centres undefined)	2%	/	-4%	-1%	0%	/
Cc1c(OCc2nn[nH]n2)ccc2c3c(c(=O)oc12)CCC(C)C3 (centres undefined)	?	1%	23%	4%	-4%	-8%
CCOc1ccc(NC(=O)CSc2nnc(CNC(=O)C34CC5CC(CC(C5)C3)C4)n2CC)cc1	-13%	/	/	/	/	-2%
COc1cc(/C=C2/CCc3ccccc3C2=O)cc(OC)c1OC	?	0%	1%	-6%	-2%	-53%
CC(C)CN1C(=O)c2ccc(C(=O)Nc3ccc(OCC(=O)O)cc3)cc2C1=O	6.7µM*	/	-3%	-1%	-4%	/
CCCCNC(=O)c1cccc(NC(=O)C(=O)c2ccccc2NC(C)=O)c1	-3%	4%	1%	0%	-4%	-8%
COc1ccccc1CNc1ccc(N2CCCCC2)cc1	15µM*	-1%	16%	?	17%	7%
CS(=O)(=O)c1nsc2nc(=O)c(/C=C3\C=Nc4ccccc43)c(N)n12	15µM*	-1%	-1%	4%	1%	3%
c1cncc(-c2nc(-c3ccc4c(c3)OCCO4)cs2)c1	1.7µM*	/	0.89µM*	?	0.56µM*	/
COc1ccc(-c2cc(C(=O)N3CCCC3)c3ccccc3n2)cc1	4.3µM*	/	29%	5%[9.26 µM]	?	/
SMILES	FLuc counter	KinaseGlo FLuc	NPC1 promoter act	ELG1 genotoxic	Rab9 promoter act	SMN2 splice up
CCN(CC)c1ccc(-n2cc3c(=O)n(C)c(=O)n(C)c3c2)cc1	?	7%	-5%	-2%	2%	11%
C/C(N)=C(/C#N)C(=O)CSc1ccc2c(c1)OCCO2	12µM*	-10%	3.2µM*	?	2.8µM*	13µM*
Cc1ccc2nc(-c3ccc(S(=O)(=O)N4CCOCC4)cc3)cn2c1	-10%	2%	2%	23µM*	15%	5%
O=C(CCCN1C(=O)S/C(=C/c2ccccc2)C1=S)Nc1ccc(C(=O)O)cc1	3%	/	-1%	0%	2%	/
O=C(c1ccc(COc2ccc(Br)cc2)o1)N1N=C(C(F)F)CC1(O)C(F)F (centres undefined)	-9%	0%	7%	-7%	-2%	-46%
O=C(CSc1ncnc2ccccc12)Nc1ccc2c(c1)OCCO2	17µM*	0%	0%	-9%	14%	0%
CCn1cc(Br)c(C(=O)Nc2ccc(OC)cc2)n1	15µM*	-13%	?	?	29%	14µM*
O=C(COc1ccc(NC(=O)c2ccccc2)cc1)c1ccccc1	2.1µM*	/	?	4%	15%	/
COCCCNC(=S)N/N=C/c1cccc(OC)c1O	9.5µM*	/	10%	-3%	-26%	/
COc1ccccc1C(=O)Nc1ccccc1OCc1cc(=O)n2c(C)csc2n1	-17%	/	/	/	/	-7%
CCN(c1ccc(NC(=O)COC(=O)c2ccc3ccccc3n2)cc1)C(C)C	15µM*	-6%	-3%	3%	-1%	-12%
O=C(CSc1nc(-c2ccccc2)cs1)NCc1ccco1	?	-3%	0%	23µM*	3%	-8%
COc1nnc(-c2ccc(N3CCCCC3)c(NC(=O)c3ccccc3Cl)c2)c2ccccc12	6%	/	/	/	/	31%
CN(C)c1ccc(C(=O)c2ccc(N(C)C)c3ccccc23)cc1	15µM*	-3%	-7%	?	-19%	?
COc1ccc(C(CC(=O)Nc2ccc(OC)c(OC)c2)N2Cc3ccccc3C2=O)cc1 (centres undefined)	4%	/	/	/	/	/
Cc1nnc(N2CCN(C(=O)Nc3cc(F)ccc3F)CC2)c2nn(-c3ccc(Cl)cc3)c(C)c12	-11%	/	/	/	/	/
COc1ccccc1OCC(=O)N(Cc1ccc(N(C)C)cc1)CC1CCCO1 (centres undefined)	5%	/	/	/	/	0%
Cc1nc2c(-c3ccccc3)c(C)nn2c(C)c1CCC(=O)NCc1ccc(Cl)cc1	-1%	/	/	/	/	-3%
COc1ccc(/C=C/c2nc3ccccc3n2Cc2ccccc2OC)cc1	0.85µM*	-12%	3.2µM*	?	?	7.9µM*
CCN(CC)c1nn2c(=O)c(C(=O)NCCc3cccc(C)c3)cnc2s1	-14%	/	/	/	/	/
COc1ccc(NCc2cc3cc4c(cc3n(CC(=O)Nc3ccccc3)c2=O)OCO4)cc1	-2%	/	/	/	/	/
Cc1cc(OCC(=O)N2CCCCCC2)ccc1[N+](=O)[O-]	17µM*	0%	?	?	?	13µM*
CCOc1ccccc1CNC(=O)C1CCN(S(=O)(=O)c2c(C)noc2/C=C/c2ccc(C)cc2)CC1	-4%	/	/	/	/	/
CSc1ccc(NC(=O)Nc2ccccc2C(N)=O)cc1	1.1µM*	/	?	?	?	/
COC(=O)c1ccc(C)cc1	/	/	/	-1%	/	8%
COC(=O)c1cccc(NC(=O)Nc2ccccc2OC)c1	12µM*	/	16%	?	?	/
